Inconclusive results are not listed. Activity calls are given as the source filed them. How the source made its calls: active means hit-call score of the fitted dose curve at least 0.9, where 1 is the maximum; inconclusive means response in the unintended direction; inactive means score below 0.9.
test: CCTE_Shafer_MEA_dev_active_electrodes_number: CCTE's Neural Network Formation Assay for Number of Active Electrodes, Shafer Lab (AID 2284040);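 on AC50: potency for loss of active electrodes versus DMSO so lower counts are hits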
Description: CCTE_Shafer_MEA_dev assay is conducted using Axion Biosystems 48 well microelectrode array (MEA) plates and Maestro recording system. Each well of the MEA plate contains a grid of 16 microelectrodes embedded in the culture surface. Electrically active cells, such as neurons, can be cultured over the electrodes, and electrical activity in these cells can be recorded extracellularly. The spontaneous firing of neurons is captured from each electrode on a microsecond timescale providing both temporally and spatially precise data. […] The CCTE_Shafer_MEA_dev assay uses primary cultures of rat cortical neurons. Recordings are made on days post-plating 5, 7, 9 and 12. As these cultures mature over time, neural networks develop functional activity and form cohesive networks in which electrical activity can be highly coordinated. CCTE_Shafer_MEA_dev_active_electrodes_number is 1 of 19 assay components of the CCTE_Shafer_MEA_dev assay. It measures the number of electrodes in a well with a mean firing rate of at least 5 spikes (action potential firings) per minute during a recording in a microelectrode array (MEA) using Axion Biosystems Maestro 768 channel amplifier with the AxIS adaptive spike detector. To collapse across multiple recordings made on days post-plating 5, 7, 9 and 12, the trapezoidal area-under-the-curve of the component is calculated.Data from the assay component CCTE_Shafer_MEA_dev_active_electrodes_number was analyzed into 1 assay endpoint. This assay endpoint, CCTE_Shafer_MEA_dev_active_electrodes_number, was analyzed in the negative analysis fitting direction relative to DMSO as the negative control and baseline of activity. Using a type of functional reporter, gain or loss-of-signal activity can be used to understand electrical activity.
On the day prior to culture, each well was coated thoroughly with 150 uL of 0.05% polyethyleneimine (PEI, Sigma Cat P3143) in 50 mM HEPES (Sigma Cat H7523) at a pH of 8. The plate was incubated at 37C for one hour. PEI was rinsed out with 500 uL of sterile water three times. Plates were stored at 4C until the day of culture. This culture was plated at a seeding density of 1.5 x 10^5 cells/well on a 48-well MEA plate, prepared as described above. Cells were administered via a 25 uL media/laminin ([…]; Sigma Cat L2020-1MG) drop directly onto the microelectrode array, as adding the cells with the laminin results in better attachment than pre-coating with laminin. After 2 hours, an additional 475 uL of cortical media was added and the cells returned to the incubator. Exposure starts at day 0 of plating and is continued over twelve days of network development until the experiment is terminated. Cells are fed with fresh medium on DIV 5 and 9, following the recordings on those days. The entire volume of media in the well is exchanged and any vehicle or compound treatment is renewed. Complete details are found in OP-NHEERL/ISTD/SBB/TJS/2015-03-r0 (available on request, email shafer.tim@epa.gov). Measurement of the electrical activity is non-invasive, and recordings can be made from the same plate over multiple different days of the culture. In cortical neurons, this allows for the measurement of extracellular action potentials over the period during which networks form in the MEA plate.

| SMILES | outcome | AC50 |
| --- | --- | --- |
| NC(=O)NO | inactive | – |
| COc1ccc(-n2nc(C(F)F)cc2-c2ccc(S(C)=O)cc2)cc1 (stereo not given) | – | 10 µM (active) |
| Cn1c(=O)c2c(ncn2C)n(C)c1=O | inactive | – |
| O=P(OC(CCl)CCl)(OC(CCl)CCl)OC(CCl)CCl | inactive | – |
| Nc1nc2ncc(CNc3ccc(C(=O)N[C@@H](CCC(=O)O)C(=O)O)cc3)nc2c(=O)[nH]1 | inactive | – |
| O=C1CCC(N2C(=O)c3ccccc3C2=O)C(=O)N1 (stereo not given) | inactive | – |
| CCC(C)(C)C(=O)O[C@H]1C[C@@H](C)C=C2C=C[C@H](C)[C@H](CC[C@@H]3C[C@@H](O)CC(=O)O3)[C@H]21 | – | 0.801 µM (active) |
| CC[C@H](C)C(=O)O[C@H]1C[C@@H](C)C=C2C=C[C@H](C)[C@H](CC[C@@H]3C[C@@H](O)CC(=O)O3)[C@H]21 | – | 1.76 µM (active) |
| CNCc1ccc(NC(=O)c2c[nH]c3c2C(=O)CCC3)cc1 | – | 1.98 µM (active) |
| CC[C@H]1OC(=O)[C@H](C)[C@@H](O[C@H]2C[C@@](C)(OC)[C@@H](O)[C@H](C)O2)[C@H](C)[C@@H](O[C@@H]2O[C@H](C)C[C@H](N(C)C)[C@H]2O)[C@](C)(O)C[C@@H](C)C(=O)[C@H](C)[C@@H](O)[C@]1(C)O | inactive | – |
